# BoNT F protease: BoNT F light chain protease inhibition | Multiplex microsphere protease cleavage assay, flow cytometry | inhibition, % at 10 µM | 360,000 compounds, 0.22% hits; in the data active = inhibition above about 35%, passing the limit was not always enough; inconclusive = no clear call, values can overlap the other calls
# Bead autofluor: counter-screen for toxin protease inhibitors: compound fluorescence | compound autofluorescence counterscreen, microsphere flow cytometry; active compounds read high | fluorescence intensity (no concentration beside the values) | 360,000 compounds, 3.1% hits | AID 624483; in the data active = fluorescence intensity above about 16000; inconclusive = no clear call, values can overlap the other calls
# Anthrax LF inh2: anthrax lethal factor protease inhibition; P15917; multiplex microsphere protease cleavage assay, LF; inhibition, % at 10 µM; 360,000 compounds, 0.12% hits
# Target sequence (P15917 whole entry, looked up): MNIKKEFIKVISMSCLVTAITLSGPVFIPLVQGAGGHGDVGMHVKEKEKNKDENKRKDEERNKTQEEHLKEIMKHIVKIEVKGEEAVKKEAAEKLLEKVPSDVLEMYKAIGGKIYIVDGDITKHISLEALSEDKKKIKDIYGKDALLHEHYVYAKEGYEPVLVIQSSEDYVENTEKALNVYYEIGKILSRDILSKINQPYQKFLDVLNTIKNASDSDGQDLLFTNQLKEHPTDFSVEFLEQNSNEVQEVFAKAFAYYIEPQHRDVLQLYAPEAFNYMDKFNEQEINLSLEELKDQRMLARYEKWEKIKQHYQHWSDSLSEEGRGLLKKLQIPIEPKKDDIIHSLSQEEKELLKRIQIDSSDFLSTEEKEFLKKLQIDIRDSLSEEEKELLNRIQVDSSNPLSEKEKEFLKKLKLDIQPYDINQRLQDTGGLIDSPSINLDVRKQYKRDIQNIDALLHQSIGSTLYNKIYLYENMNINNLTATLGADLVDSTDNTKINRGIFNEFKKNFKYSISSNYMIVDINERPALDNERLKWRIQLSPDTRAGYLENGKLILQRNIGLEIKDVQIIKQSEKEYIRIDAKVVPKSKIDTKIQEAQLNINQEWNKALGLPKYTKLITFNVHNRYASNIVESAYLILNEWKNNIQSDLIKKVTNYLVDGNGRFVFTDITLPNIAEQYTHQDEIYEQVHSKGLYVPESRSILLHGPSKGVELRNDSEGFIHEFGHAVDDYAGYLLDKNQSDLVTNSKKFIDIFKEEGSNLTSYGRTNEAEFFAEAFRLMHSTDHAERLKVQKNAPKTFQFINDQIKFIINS
# MazEF act: MazEF (E. coli) toxin RNase activation | AID 504720 | activation, % at 20 µM | 350,000 compounds, 0.32% hits | FAM/BHQ RNA-DNA oligo cleavage fluorescence, 5 h | P0AE70; in the data active = activation above about 50%
# SSB-PriA inh: inhibitors of Klebsiella pneumoniae PriA binding to SSB C-terminal tail. AlphaScreen SSBct-PriA binding, biotinylated peptide. inhibition, % at 33 µM. 430,000 compounds, 0.6% hits. AID 1272365; in the data active = inhibition mostly above about 37%, no sharp cut-off; inactive = mostly below about 20%
# BoNT A protease: BoNT A light chain protease inhibition. 360,000 compounds, 0.17% hits. multiplex microsphere protease substrate cleavage, flow cytometry. inhibition, % at 10 µM
# Hits are given with their value; n = inactive; u = inconclusive; x = no result shown. The list is not random: actives were taken first. Their share in the collection is about 3.3%. Cut-off read from the data, not from the text of the source, unless noted: active = inhibition above about 30%; inconclusive = no clear call, values can overlap the other calls; inactive = below that.
SMILES,BoNT F protease,Bead autofluor,Anthrax LF inh2,MazEF act,SSB-PriA inh,BoNT A protease
CCOC(=O)c1cccc(NC(=O)Cn2cnc3c2c(=O)n(C)c(=O)n3C)c1,n,20236,n,n,n,u
CCC(Sc1nc2ncccc2[nH]1)C(=O)NCCc1ccccc1 (configuration not stated),n,n,n,n,n,n
CN1CCC(N2CC3CC(C2)c2cccc(=O)n2C3)CC1 (configuration not stated),n,24622,n,n,n,n
CC1CCN(C(=O)CSc2nnc(-c3cccnc3)n2C2CCCCC2)CC1,n,17010,n,n,n,u
COCCn1c(SCc2nc(-c3ccccc3Cl)no2)nc2ccsc2c1=O,x,x,x,x,n,x
O=C(NCCOc1ccc(-c2ccccn2)nn1)[C@H]1CC(=O)N(c2cccc(Br)c2)C1,x,x,x,x,100,x
O=C(COc1ccc(Br)cc1CO)Nc1ccccc1,n,n,n,n,n,n
CCn1c(NC(=O)c2cccs2)c(-c2cccs2)c(=O)c2ccccc21,n,20705,n,n,n,u
Cc1noc(-c2cccn3c(CNC(=O)Cc4cccs4)nnc23)n1,x,x,x,x,n,x
COC(=O)N/N=C/c1cc(C)n(-c2ccc(Br)cc2)c1C,u,n,30.8,n,n,n
CC(C)OC(=O)CSc1nnc(Cc2ccccc2)n1C,n,16479,n,n,n,n
Oc1ccc(Cc2ccccc2)c2cccnc12,n,n,n,n,n,n
CCOC(=O)C1=C(C)NC2=C(C(=O)CC(C)(C)C2)C1c1ccc(N(C)C)cc1 (configuration not stated),n,24751,n,n,n,n
O=C(CN1C(=O)C2CCCN2c2ncc(Cl)cc21)NCc1ccc2c(c1)OCO2 (configuration not stated),n,n,n,n,n,n
COc1ccc(CNC(=O)NC[C@H](O)c2cccn2C)cc1OC,x,x,x,x,n,x
Cc1ccccc1C(=O)N1CCN(S(=O)(=O)c2ccccc2)CC1,n,n,n,n,n,n
O=C(NCc1ccccn1)c1ccc(Br)s1,n,17043,n,n,n,n
O=C(NCc1cc(-c2ccc3c(c2)OCO3)on1)c1ccccc1F,x,x,x,x,n,x
COc1ccc(NC(=O)COC(=O)CC23CC4CC(CC(C4)C2)C3)c([N+](=O)[O-])c1,n,n,n,n,66,n
COc1cc(C2=NOC(C(=O)N3CCOCC3)C2)cc(OC)c1OC (configuration not stated),n,24903,n,n,n,u
Cc1cc(NS(=O)(=O)c2ccc(NC(=O)C(C)Oc3ccc(Cl)cc3)cc2)no1 (configuration not stated),n,17111,n,n,n,n
CCOc1ccccc1-c1nn2c(Cc3ccccc3)nnc2s1,n,19404,n,n,n,n
Cc1ccc(NC(=O)c2ccc(S(=O)(=O)N3CCC(C)CC3)cc2)cc1,n,20894,n,n,n,n
COCCn1c(=NC(=O)c2cc(C)on2)sc2c(OC)ccc(OC)c21,x,x,x,x,n,x
COC(=O)C1=C(C)NC2=C(C(=O)CC(C)(C)C2)C1c1cccc(C)n1 (configuration not stated),n,23176,n,n,n,n
SMILES,BoNT F protease,Bead autofluor,Anthrax LF inh2,MazEF act,SSB-PriA inh,BoNT A protease
CCC(=O)N1c2ccccc2NC2=C(C(=O)CCC2)C1c1ccccc1 (configuration not stated),n,n,n,n,n,n
CCN(CC)c1ccc(C=Nc2cc(C)ccc2C)c(O)c1,n,n,n,n,n,72
COc1cc([N+](=O)[O-])cc2sc(N)nc12,x,x,x,x,n,x
COC(=O)N1CCCc2cc(C)ccc21,n,n,n,n,n,n
O=C(Nc1ccc(-c2cn3ccsc3n2)cc1)c1ccc(F)c(S(=O)(=O)N2CCOCC2)c1,n,19935,n,n,n,n
COc1ccc(CN/C=C2\CCCCC2=O)cc1,n,22197,n,n,x,u
Cc1ccc(-c2noc(CN(C(=O)c3cccc(Br)c3)C(C)C)n2)cc1,n,n,n,n,n,n
CCOC(=O)c1sc(NC(=S)NC(=O)c2cccs2)cc1C,x,x,x,x,n,x
CCCn1nc([N+](=O)[O-])c(C(C#N)c2nc3ccccc3s2)c(Cl)c1=O (configuration not stated),n,n,n,n,55,n
CCOC(=O)c1c(-n2c(C)cc(C=O)c2C)sc2c1CCCC2,n,22089,n,n,n,n
CNC(=S)N1N=C(c2ccc(C)cc2)CC1c1ccc(Br)cc1 (configuration not stated),n,23443,n,n,n,n
COc1ccc(NC(=O)CC2C(=O)N(C)C(=S)N2Cc2cccs2)cc1 (configuration not stated),n,n,n,n,n,n
O=C1CC(c2ccccc2)SC(N(c2ccccc2)c2ccccc2)=N1 (configuration not stated),n,n,n,n,n,n
COc1ccc(CCC(=O)NCC2CCN(C3CCCC3)CC2)cc1,x,x,x,x,n,x
CCOC(=O)c1c(NC(=O)c2ccc3ncsc3c2)sc2c1CCN(C(=O)OCC)C2,x,x,x,x,n,x
O=C(CSc1nnc(Nc2ccccc2)s1)Nc1ccc(S(=O)(=O)N2CCOCC2)cc1,n,n,n,n,n,n
Cn1cc(S(=O)(=O)N2CCCN(C(=O)OCc3ccccc3)CC2)cn1,x,x,x,x,n,x
Oc1ccccc1C(=S)N1CCCCCC1,n,19817,n,n,n,n
Cc1ccc(=O)n(C(C)C(=O)NCc2cccs2)n1 (configuration not stated),x,x,x,x,n,x
N/C(=N\OC(=O)c1ccc(F)cc1)c1ccccc1,n,22601,n,n,x,n
O=C(O)C1Cc2[nH]cnc2C(c2ccccc2)N1C(=S)Nc1ccc(Cl)cc1 (configuration not stated),x,x,x,x,n,x
Cc1ccnc2ccc(C(=O)O)cc12,x,x,x,x,n,x
O=C(c1cc(-c2cccnc2)nc2ccc(Cl)cc12)N1CCC2(CC1)OCCO2,n,n,n,n,n,n
CC1=C(C(=O)OCC(C)C)C(c2ccsc2)NC(=O)N1 (configuration not stated),n,16729,n,n,n,n
Cc1cc(C(=O)N2CCN(c3ncccn3)CC2)sc1-c1ccccc1,n,24354,n,n,n,u
SMILES,BoNT F protease,Bead autofluor,Anthrax LF inh2,MazEF act,SSB-PriA inh,BoNT A protease
N#Cc1ccc(Oc2nc(C(N)=O)cc(-c3ccccc3)n2)cc1,n,24851,n,n,n,n
Cc1[nH]c(=O)[nH]c(=O)c1CCc1nnc(SCC(=O)Nc2ccc3c(c2)OCCO3)o1,x,x,x,x,n,x
CCc1ccc2c(c1)C(C)(C)C1(/C=C/c3ccco3)NC(=O)CCN21 (configuration not stated),x,x,x,x,50,x
N#Cc1sc2nc(C3CC3)cc(-c3ccc(Cl)cc3)c2c1N,n,n,n,n,n,n
O=C(c1c(F)cccc1Cl)N1CCN(c2ccc(-c3noc(C4CC4)n3)cn2)CC1,x,x,x,x,n,x
Cc1ccc2c(c1)CCCN2C(=O)c1cc2ccccc2oc1=O,n,16268,n,n,n,u
N#CC1=C(N)Oc2n[nH]c(-c3ccccc3)c2C1c1cccnc1 (configuration not stated),n,n,n,n,n,n
COC(=O)CCCC1=CC2=C(c3ccccc3)C(=O)C(C)(OC(=O)C3CCCC3)C(=O)C2=CN1CCc1c[nH]c2ccccc12 (configuration not stated),n,n,n,54,n,n
CC1C/C(=N/NC(=O)c2cccc(F)c2)c2ccc(O)cc2C1 (configuration not stated),n,20922,n,n,x,n
